Source: PubChem BioAssay AID1981 (Southern Research Specialized Biocontainment Screening …, 2009)
Among all 2,200 compounds or so, about 480 (22%) were called active. No rule for the calls is given here. Not all results are given here. Measured potencies and affinities stand elsewhere.

experiment: S. Typhimurium GFP fluorescence dose response in modified counterscreen for PhoP regulon inhibitor project (AID 1981); settings: 4 h; series mostly up to 150 µM

Row | Compound | outcome
1 | O=C(O)Cc1sc(Nc2ccc(Cl)cc2)nc1-c1cccs1 | inactive
2 | S=C(c1ccc2c(c1)OCO2)N1CCCC1 | inactive
3 | Cc1ccc(-c2n[nH]c(=S)n2/N=C/c2cc3c(cc2[N+](=O)[O-])OCO3)cc1 | inactive
4 | O=c1[nH]c(SCc2nc3ccccc3c(=O)n2-c2ccccc2C(F)(F)F)nc2ccccc12 | inactive
5 | CCC(OC(=O)C(NC(=O)c1ccccc1)c1ccccc1)C(=O)Nc1cc(C)on1 (stereo not given) | inactive
6 | S=c1[nH]nc(Cc2cccc3ccccc23)o1 | inactive
7 | Cc1ccc(S(=O)(=O)N2C(=O)CCC2C(=O)N2CCN(C)CC2)cc1 (stereo not given) | inactive
8 | CN(C)c1nc(N)nc(Cn2ccnc2)n1 | inactive
9 | CC(NCc1ccc(Cl)c(Cl)c1)C(O)c1ccccc1 (stereo not given) | inactive
10 | CCCc1cc(C(=O)Cc2ccc(C(=O)OCC)o2)c(O)cc1O | inactive
11 | COc1ccc(C(=O)Nn2c(SCC(=O)N3CCC(C)CC3)nc3ccccc3c2=O)cc1 | inactive
12 | O=C(COc1ncnc2sccc12)N1CCN(S(=O)(=O)c2ccc(Cl)cc2)CC1 | inactive
13 | O=S(=O)(c1ccc2c(c1)OCCO2)N1CCN(c2cccc(Cl)c2)CC1 | inactive
14 | COc1ccc(N(C(=O)CCl)C(C(=O)NCCc2ccccc2)c2cccs2)cc1 (stereo not given) | inactive
15 | S=C(Nc1ccc2snnc2c1)N1CCN(c2ccccn2)CC1 | inactive
16 | CCn1c2ccccc2c2nnc(SCC(=O)Nc3ccc4c(c3)OCO4)nc21 | inactive
17 | CCCn1c(SCC(=O)c2c(C)[nH]c(C)c2C(=O)OCC)nc2ccccc21 | inactive
18 | Clc1ccc(CNc2ccc(CNc3ncn[nH]3)cc2)cc1 | inactive
19 | COc1cc(CNc2ccc(CNc3ncn[nH]3)cc2)ccc1OCc1ccccc1 | inactive
20 | CC(C)(C)c1n[nH]c(=S)n(/N=C/c2cccs2)c1=O | inactive
21 | Cc1cccc(Nc2nnc(SCC(=O)NC3CCCc4ccccc43)s2)c1 (stereo not given) | inactive
22 | CCCCOc1ccc(S(=O)(=O)NNC(=O)C2Cc3c(ccc4ccccc34)O2)cc1 (stereo not given) | inactive
23 | Clc1ccc(SCCCCn2ccnc2)cc1 | inactive

Row | Compound | outcome
24 | Cc1c(NS(=O)(=O)c2ccccc2)c(=O)n(-c2ccccc2)n1C | inactive
25 | CN1CCN(Cc2nc3ccccc3c(=O)[nH]2)CC1 | inactive
26 | CC(O)CNc1cc(N)c([N+](=O)[O-])cc1[N+](=O)[O-] (stereo not given) | inactive
27 | O=P1(NC2CCCC2)COc2ccccc2OC1 | inactive
28 | c1ccc(Nc2nc3ccccc3[nH]2)nc1 | inactive
29 | c1ccc(Nc2ccnc(Nc3ccccc3)n2)cc1 | inactive
30 | O=C1CN(C(=O)COC(=O)CCC(=O)c2ccc3c(c2)OCCO3)c2ccccc2N1 | inactive
31 | CSC(=NS(=O)(=O)c1ccccc1)SC | inactive
32 | O=C(c1ccccc1)C(CN1CCCC1)c1ccccc1 (stereo not given) | inactive
33 | NC1=NC(=Nc2ccc(Cl)cc2)c2ccccc21 | inactive
34 | C(=Nc1ccc(Nc2ccccc2)cc1)c1ccc2ccccc2c1 | inactive
35 | CCOC(=O)N1CCN(c2nc(C)c3c(n2)CCCC3=O)CC1 | inactive
36 | Cc1cc(=O)oc2cc(OCC(O)CN3CCc4ccccc4C3)ccc12 (stereo not given) | inactive
37 | CN1CCCC(OC(=O)c2ccc3c(c2)OCCO3)C1 (stereo not given) | inactive
38 | COc1nc(N(c2ccccc2)c2ccccc2)nc(-n2ccnc2)n1 | inactive
39 | COCCCNc1ccnc2c(Cl)cccc12 | inactive
40 | COc1ccc(-c2cc(C(=O)Nc3ccc(S(=O)(=O)Nc4ncccn4)cc3)c3ccccc3n2)cc1 | inactive
41 | CN(CC(=O)NCc1cccc(F)c1)C(=O)c1ccco1 | inactive
42 | COC(=O)c1ccc(Sc2ccccc2NS(=O)(=O)c2ccc(C)cc2)nc1 | inactive
43 | O=C(c1ccco1)N1CCN(c2ncnc3c2[nH]c2ccccc23)CC1 | inactive
44 | C=CCOc1ccc(/C=N/NC(=O)CN(c2cc(Cl)ccc2OC)S(=O)(=O)c2ccc(C)c([N+](=O)[O-])c2)cc1 | inactive
45 | CN(CC(=O)Nc1ccc(C#N)cc1)Cc1ccc(Cl)cc1 | inactive
46 | O=C(CSc1ccc(Cl)cc1)Nc1ccccc1N1CCN(C(=O)c2ccc(Cl)cc2)CC1 | inactive

Row | Compound | outcome
47 | Cc1nc(C(=O)Nc2ccc(Cl)cc2)nn1-c1ccc([N+](=O)[O-])cc1 | inactive
48 | NNC(=O)c1cc2ccccc2cc1O | inactive
49 | OC1(c2ccc3ccccc3c2)CCN(Cc2ccccc2)C1 (stereo not given) | inactive
50 | NC(=NCCc1c[nH]c2ccccc12)NC(=O)c1ccc(F)cc1 | inactive
51 | C=CCSc1ncnc2sc(C)c(C)c12 | inactive
52 | Cc1cc2cc(CCNC(=O)c3cccs3)c(=O)[nH]c2cc1C | inactive
53 | CCOC(=O)c1cnc2ccc(OC)cc2c1Nc1ccc2c(c1)OCCO2 | inactive
54 | COc1cccc(Cn2cnc3c(NS(=O)(=O)c4cccc(Cl)c4Cl)c(C)c(C)cc32)c1 | inactive
55 | Cc1cc(Oc2ccc(-c3nnc(-c4ccccc4)o3)cc2[N+](=O)[O-])ccc1Cl | inactive
56 | O=c1[nH]c(CSc2nnc(NCCCN3CCOCC3)s2)nc2cc(Cl)ccc12 | inactive
57 | O=C(Nc1ccc(O)cc1)c1cc2n(n1)C(C(F)(F)F)CC(c1ccco1)N2 (stereo not given) | inactive
58 | CCOc1cc(C2Nc3cccc4cccc(c34)N2)ccc1O | inactive
59 | OC(COc1ccc2c(c1)CCC2)Cn1cnc2ccccc21 (stereo not given) | inactive
60 | O=C1CC(SCc2nc3ccccc3[nH]2)C(=O)N1c1ccc(Cl)cc1 (stereo not given) | inactive
61 | Cc1c(Cl)cccc1NC(=O)CSc1ncnc2c1cnn2CCc1ccccc1 | inactive
62 | Cc1ccc(S(=O)(=O)N2CCC(C(N)=O)CC2)c(C)c1C | inactive
63 | O=C1C2=C(NC(=S)NC2c2ccc(Cl)cc2)NC(c2ccc(Cl)cc2)N1c1ccc(Cl)cc1 (stereo not given) | inactive
64 | Cc1nc(-c2ccccc2)cc(=O)[nH]1 | inactive
65 | CC(=O)C1=C(C)Nc2ncnn2C1c1ccccc1OCc1ccccc1 (stereo not given) | inactive
66 | O=C(Nc1ccc2c(c1)OCO2)c1cnn2cccnc12 | inactive
67 | CC(O)CNCCNCc1c(OCc2ccccc2)ccc2ccccc12 (stereo not given) | inactive
68 | OCCN(Cc1ccccc1)Cc1ccc(Cl)cc1 | inactive
69 | N#CC1=C(N)Oc2c(O)cc3ccccc3c2C1c1ccsc1 (stereo not given) | inactive

Row | Compound | outcome
70 | COc1ccc(Nc2ccc3c(c2)=NC2(CCCCC2)[N+]=3[O-])cc1 | inactive
71 | COc1ccc(Nc2sc(C(=O)Nc3cccc(Cl)c3)c(N)c2C(=O)Nc2ccccc2OC)cc1 | inactive
72 | COc1ccc(OCCSc2nnc(-c3ccc(OC)cc3)n2N)cc1 | inactive
73 | O=C(CC(NS(=O)(=O)c1ccc(Cl)cc1)c1ccco1)N1CCc2ccccc21 (stereo not given) | inactive
74 | Cc1cc(-c2nnc(-c3ccccc3)c(-c3ccccc3)n2)c(C)o1 | inactive
75 | CO/N=C\CC(=O)Nc1ccc(F)cc1 | inactive
76 | Cc1ccc(NC(=S)NCc2cccnc2)cc1 | inactive
77 | Oc1ccc(/C=N/NC(=S)Nc2cccnc2)c(O)c1 | inactive
78 | COc1cccc(NC(=O)NCCCN2CCN(c3ccc(F)cc3)CC2)c1 | inactive
79 | Cc1ccc(-n2c(C)cc(-c3csc(N)n3)c2C)cc1 | inactive
80 | CCOc1ccc(C(=O)Nc2ccccc2CC)cc1[N+](=O)[O-] | inactive
81 | CCOc1ccc(C(=O)NC(=S)Nc2ccc(N3CCCCC3)cc2)cc1[N+](=O)[O-] | inactive
82 | CCOc1ccc(CSC(=N)N)cc1[N+](=O)[O-] | inactive
83 | CC(C)NC(=O)/C(=N\O)c1ccccc1 | inactive
84 | Cc1ccc(Oc2nnc(-c3ccccc3)c3ccccc23)cc1 | inactive
85 | CCn1c(SCC(=O)N2CCCCC2)nc(O)cc1=O | inactive
86 | Cc1ccc(Nc2cc(=O)[nH]c(=O)[nH]2)c(C)c1 | inactive
87 | CCn1c2ccccc2c2cc(C3N=C(N)Nc4nc5ccccc5n43)ccc21 (stereo not given) | inactive
88 | CCn1cc(C(=O)O)c(=O)c2cc(OC)ccc21 | inactive
89 | COc1ccc(Oc2coc3cc(OC(=O)c4cccs4)ccc3c2=O)cc1 | inactive
90 | CCOC(=O)c1ccc(NC(=O)Nc2cc(C)on2)cc1 | inactive
91 | COC(=O)C1C(=O)C=C(N2CCOCC2)CC1(C)C (stereo not given) | inactive
92 | O=C(CNC(=O)OCc1ccccc1)NCC(=O)N1CCCC1C(=O)OCc1ccccc1 (stereo not given) | inactive

Row | Compound | outcome
93 | COc1ccc(C2=C(Nc3ccc(C)cc3)c3ccccc3C2=O)cc1 | inactive
94 | O=c1c(Cl)c(Cl)cnn1Cc1ccccc1Cl | inactive
95 | N=c1sccn1CC(=O)Nc1ccccc1Oc1ccccc1 | inactive
96 | CC(=O)N1CCC(N(CCN2CCOCC2)C(=S)Nc2cccc(C)c2C)CC1 | inactive
97 | CCCNC(=O)COC(=O)CCC(=O)c1ccc(F)cc1 | inactive
98 | NC(=NCc1ccc2c(c1)OCO2)NC(=O)c1ccccc1 | inactive
99 | O=C(CN1CCCCC1)Nc1cccc2c1OCO2 | inactive
100 | O=C(Nc1ccc2oc(-c3ccc(Cl)c(Cl)c3)nc2c1)c1ncn[nH]1 | inactive
101 | CCOC(=O)C1=C(C)Nc2nc3ccccc3n2C1c1cccs1 (stereo not given) | inactive
102 | COc1ccc(-c2nc3ccccc3c(=O)n2-c2nccs2)cc1 | inactive
103 | Brc1cccc(CNc2nc3ccccc3n2CCN2CCCCC2)c1 | inactive
104 | CC(=O)N1C(=O)C2(C(C#N)=C(N)Oc3c2c(C)nn3-c2ccccc2)c2ccccc21 (stereo not given) | inactive
105 | CCCCn1cnc2c(cnn2-c2ccc(F)cc2)c1=O | inactive
106 | CC(NC(=O)C1(C)CC1(Br)Br)C(C)(C)C (stereo not given) | inactive
107 | Cc1ccc(C(=O)NNc2c3ccccc3nc3ccccc23)cc1 | inactive
108 | Cc1ccc(C(=O)C(OC(=O)COc2ccccc2C)c2ccccc2)cc1 (stereo not given) | inactive
109 | O=C(NCCc1ccccc1)c1ccc2nc(-c3ccco3)c(-c3ccco3)nc2c1 | inactive
110 | C=CCOc1ccccc1CNCCCN1CCOCC1 | inactive
111 | O=c1[nH]c(NCc2ccco2)nnc1Cc1ccccc1Cl | inactive
112 | O=C(NNc1c2ccccc2nc2ccccc12)c1cccc(O)c1 | inactive
113 | Nc1cc(N)cc(-c2nc3ccccc3[nH]2)c1 | inactive
114 | COc1ccc(S(=O)(=O)n2nc(OC(=O)c3cccs3)cc2N)cc1 | inactive
115 | CC(=O)C1=C(C)NC(SCSc2ccccc2)=C(C#N)C1c1cccnc1 (stereo not given) | inactive
